From PubChem BioAssay (NCATS)
Inconclusive results are not listed. Where a call stands in place of a potency, no number is given. Calls of active or inactive are those of the source. The call rests on the fitted dose curve; in most records, active means well fitted curve in the direction sought with a large enough effect; inconclusive means small, poorly fitted or top-dose-only effect, or another doubt; inactive means no such curve, though single readings can be large; an effect the other way counts as inactive or inconclusive.

Assays:
[1] = molecular target: Aldehyde dehydrogenase, mitochondrial (Homo sapiens) (UniProt P05091); test: qHTS for Inhibitors of the Aldehyde Dehydrogenase Family (ALDH2) Primary screen (AID 2061308); further: nearly all actives have a fitted effect of over 55% in size
[2] = molecular target: Retinaldehyde dehydrogenase 3 (Homo sapiens) (UniProt P47895); test: qHTS for Inhibitors of the Aldehyde Dehydrogenase Family (ALDH1A3) Primary screen (AID 2061315)

| SMILES | Potency [1] | Potency [2] |
| --- | --- | --- |
| O=S(=O)(c1ccc2c(c1)OCCO2)N1C[C@@H]2C[C@H]1CN2S(=O)(=O)c1c(F)cccc1F | inactive | inactive |
| CCOc1ccc(C(=O)Oc2ccc(-c3nc4ccccc4[nH]3)cc2)cc1[N+](=O)[O-] | inactive | inactive |
| O=C(O)c1ccc(-c2ccc3ncnc(NCc4nccs4)c3c2)o1 | inactive | inactive |
| COc1ccc(C(=O)N(Cc2cccs2)Cc2cccs2)c(O)c1 | inactive | inactive |
| Cc1cnc(-c2ccccc2OC(C)C)nc1NCc1ccc(-n2ccnn2)cc1 | inactive | inactive |
| O=C(Nc1ccc(-c2nc3ccccc3[nH]2)cc1)c1ccc2c(c1)OCCO2 | inactive | inactive |
| Cc1ccc(C(=O)Nc2ccc(N3CCOCC3)cc2)cc1 | inactive | inactive |
| Cc1ccc(N2C(=O)c3ccccc3C2=O)c(C)c1 | inactive | inactive |
| Cc1cc(C)nc(NC(=S)N2CCN(c3cc(C(F)(F)F)nc(C)n3)CC2)c1 | inactive | inactive |
| O=[S+]([O-])(c1ccc2c(c1)OCCO2)N1CCN([S+](=O)([O-])c2cc(Cl)ccc2F)CC1 | inactive | inactive |
| O=C(OCC#CCSc1nnc(-c2cccc3ccccc23)s1)c1cccs1 | inactive | inactive |
| O=C(c1ccc2c(c1)ncn2-c1ccc(Cl)cc1)N1CCCCC1 | inactive | inactive |
| c1ccc2c(Nc3nnc(-c4ccncc4)s3)cccc2c1 | inactive | inactive |
| Cc1ccc(-c2cc(C(=O)O)c3cccc(C)c3n2)cc1C | inactive | inactive |
| COc1cccc(C2=Nn3c(nnc3-c3cccc(OC)c3)SC2)c1 | inactive | inactive |
| O=S(=O)(Cc1ccc(Cl)c(Cl)c1)Nc1nnc(-c2ccncc2)s1 | inactive | inactive |
| c1cncc(-c2ccc3ncnc(NCc4cccs4)c3c2)c1 | inactive | inactive |
| COc1nccc(-c2nc(Nc3ccc(F)c(F)c3)c3ccccc3n2)c1Cl | inactive | inactive |
| CC(Nc1nc(-c2ccccc2C(F)(F)F)nc2ccccc12)c1ccc(-c2cccc(C(F)(F)F)c2)cc1 (configuration not stated) | inactive | inactive |

| SMILES | Potency [1] | Potency [2] |
| --- | --- | --- |
| CC1=C(C(=O)Nc2ccccc2C)C(c2ccccc2Br)N=C(Nc2nc3ccccc3o2)N1 (configuration not stated) | inactive | inactive |
| O=C(O)c1ccc2c(c1)C(=O)N([C@]1(C(=O)O)CC1c1ccccc1)C2=O (some centres not stated) | inactive | inactive |
| CN1CCN(c2cc(-c3nc(Nc4ccc(F)c(F)c4)c4ccccc4n3)ccn2)CC1 | inactive | inactive |
| COc1cccc(C2c3c(ncn(-c4cccc(C#N)c4)c3=N)Oc3ccc4ccccc4c32)c1 (configuration not stated) | inactive | inactive |
| O=S(=O)(c1ccc2c(c1)OCCO2)N1CCN(S(=O)(=O)c2ccc3nc(Cl)c(Cl)nc3c2)CC1 | inactive | inactive |
| CCOC(=O)c1nnc(N[S+](=O)([O-])c2ccc(NC(=O)Cc3ccc(Cl)c(Cl)c3)cc2)s1 | inactive | inactive |
| COc1cc(O)c(C(CC(=O)N2CCCC(C)C2)c2ccc3c(c2)OCO3)c(OC)c1 (configuration not stated) | inactive | inactive |
| COc1cc(F)c(S(=O)(=O)N2CCN(S(=O)(=O)c3cccc(NC(C)=O)c3)CC2)c(F)c1 | inactive | inactive |
| COc1ccc2c(c1)CN(C(=O)CCN1CCC(Cc3ccccc3)CC1)CCS2 | inactive | inactive |
| O=C(OCC#CCSc1nnc(-c2cccc3ccccc23)o1)c1ccc(Cl)c(C(F)(F)F)c1 | inactive | inactive |
| CC(C)Oc1ccc(CCNC(=O)c2cc3sccc3n2Cc2ccccc2)cc1OC(C)C | inactive | inactive |
| CCN1CCN(c2cc(-c3ccc(F)cc3)c3c(n2)CCCCCC3)CC1 | inactive | inactive |
| O=[N+]([O-])c1ccc([S+](=O)([O-])N2CCN([S+](=O)([O-])c3ccc4c(c3)OCCO4)CC2)c([N+](=O)[O-])c1 | inactive | inactive |
| COC(=O)c1ccc(N2CCN(S(=O)(=O)c3ccc4c(c3)CC(=O)N4)CC2)cc1 | inactive | inactive |
| CC1=CC(=O)C2C(C)(C)CCC[C@]2(C)[C@H]1CC[C@H](C)CC(=O)O (some centres not stated) | inactive | inactive |
| O=S(=O)(Nc1ccc(-c2ccccc2)cc1)c1ccc(NCc2ccc(Br)cc2O)cc1 | inactive | inactive |
| CC(=O)OC1CC2C3(C)CCC(OC(=O)CC(=O)O)C(C)(C)C3CCC2(C)C2(C)CCC(C3(C)CCC(=O)O3)C12 (configuration not stated) | inactive | inactive |
| CCCCNc1ncc2c(-c3ccc(S(=O)(=O)N4CCOCC4)cc3)nn(C3CCC(O)CC3)c2n1 (configuration not stated) | inactive | inactive |
| CCOc1ccc(CCNC(=O)c2cc3sccc3n2Cc2ccccn2)cc1OCC | inactive | inactive |

| SMILES | Potency [1] | Potency [2] |
| --- | --- | --- |
| c1cncc(-c2ccc(CNc3nc(N4CCOCC4)nc4ccccc34)cc2)c1 | inactive | inactive |
| Cc1ccc(-c2cc(C(=O)Nc3ccc(S(=O)(=O)N(C)C)cc3)c3ccccc3n2)cc1C | inactive | inactive |
| Cc1cc2c(s1)c1cnn(Cc3ccccc3F)c(=O)c1n2C | inactive | inactive |
| COc1ccc(C2c3c(nc(C)[nH]c3=O)Oc3ccc4ccccc4c32)cc1OC (configuration not stated) | inactive | inactive |
| NC(=O)C1CCN(c2ncc(Br)cn2)CC1 | inactive | inactive |
| Cc1ccccc1C(=O)N1CCc2cc(-c3ccnc(NC(=O)Cc4ccccc4)n3)ccc21 | inactive | inactive |
| O=C(OCC#CCSc1nnc(-c2cccc3ccccc23)o1)C1CCCC1 | inactive | inactive |
| COc1cc(F)c(S(=O)(=O)N2CCCN(S(=O)(=O)c3cccc(NC(C)=O)c3)CC2)c(F)c1 | inactive | inactive |
| COC(=O)c1ccc(O)c2ncccc12 | inactive | inactive |
| COc1ccc(-c2csc(N3CCC(C(N)=O)CC3)n2)cc1OC | inactive | inactive |
| CN(C)c1cccc(-c2ncc(F)c(N3CCC(C(N)=O)CC3)n2)c1 | inactive | inactive |
| CC(C)(C)OC(=O)NCc1nnc(C(C(=O)OCc2ccccc2)c2ccccc2)s1 (configuration not stated) | inactive | inactive |
| O=C(O)c1ccc2c(c1)C(=O)N([C@H](Cc1c3ccccc3cc3ccccc13)C(=O)O)C2=O | inactive | inactive |
| COc1cc(O)c(C(CC(=O)N2CCCC(c3nc4ccccc4o3)C2)c2ccc3c(c2)OCO3)c(OC)c1 (configuration not stated) | inactive | inactive |
| COc1ccc(C2c3c(n(CCc4ccccc4)cnc3=N)Oc3ccc4ccccc4c32)cc1OC (configuration not stated) | inactive | inactive |
| COCC1CCCN(C(=O)CC(c2ccc3c(c2)OCO3)c2c(O)cc(OC)cc2OC)C1 (configuration not stated) | inactive | inactive |
| Cc1cc(C)nc(NC(=S)N2CCN(c3nncs3)CC2)c1 | inactive | inactive |
| Brc1ccc(-c2csc(N3CCOCC3)n2)cc1 | inactive | inactive |
